Assay outcomes from PubChem BioAssay.
Only a sample is shown.
aSyn UTR act: Activators working through SNCA 5'UTR binding (MLPCN); hit rate 7.1% among 300,000; alpha-synuclein 5'UTR reporter, activators screen; AID 1814; activity score, % (tested at 7.5 µM), hits read low; in the data active means activity score below about -60%
Starred values were filed as active, the others as inactive.

SMILES	aSyn UTR act
CCOCCCNC(=O)c1ccc2c(c1)N=C(CC)c1cc(Br)ccc1S2	88
CCOC(=O)c1csc(-c2ccc3c(c2)CCO3)n1	-110*
CCCCCCc1ccc(-c2ncc(N)cn2)cc1	-68*
CCCCC(=NCCc1c(C)[nH]c2ccc(OC)cc12)C1=C(O)CC(c2ccccc2)CC1=O (configuration not stated)	119
Cc1ccc2oc(C(=O)N(C)Cc3ccon3)c(C)c2c1	-153*
O=C(Nc1ccc2oc(-c3ccccc3)nc2c1)C1CCCO1 (configuration not stated)	-162*
Cc1ccc(-n2nc3ccc(NC(=S)NC(=O)/C=C/c4ccco4)cc3n2)cc1	-96*
Cc1nc2nc(-c3ccccc3)[nH]n2c(=O)c1C	-119*
COc1ccc(C(=O)Nc2cc(OC)nc(OC)n2)cc1	-125*
COc1ccc(-c2nnc(-c3ccc(Br)o3)o2)cc1OC	-90*
O=C1NC(c2ccccc2Cl)=N/C1=C/c1ccco1	-142*
COc1cc(/C=C/c2noc(-c3ccccc3O)n2)ccc1OC(C)=O	-130*
CC(=O)/C(N=Nc1ccc2c(c1)OCO2)=C(\C)O	-245*
O=C(/C=C/c1c(Cl)cccc1Cl)Nc1ccncc1	-293*
Cc1ccc(SCc2nc(-c3ccccn3)no2)cc1	-106*
CC(C)c1ccc2c(c1)CCC1C(C)(CN)CCCC21C (configuration not stated)	97
CN1CCN(C(=O)/C=C/c2c(F)cccc2Cl)CC1	-68*
CC(C)(C)n1cnc2cc(NC(=O)c3ccccc3)ccc21	-137*
COc1ccc(CCn2c(=N)c(C(=O)NCCN3CCOCC3)cc3c(=O)n4cccc(C)c4nc32)cc1OC	-93*
O=C(Nc1nc2ccc(Cl)cc2s1)C1CC1	-150*
O=C(CCl)Oc1ccc2occ(C(=O)c3cccs3)c2c1	-193*
Cc1cc(C(=O)COc2ncnc3sccc23)c(C)n1C1CC1	-79*
COc1ccc(N2CCN(C(=O)CSc3ncccc3-c3nc4ccccc4[nH]3)CC2)cc1	-114*
O=C(Nc1nc2c(F)cccc2s1)c1ccc([N+](=O)[O-])o1	-95*
O=C(Nc1nc(COc2ccccc2)cs1)C12CC3CC(CC(C3)C1)C2	-147*
SMILES	aSyn UTR act
N/C(=N\OC(=O)C1CCCCC1)c1cccc(Br)c1	-170*
COc1ccccc1C(=O)Nc1ccc(N2CCN(S(C)(=O)=O)CC2)cc1	-76*
CC(C)(C)c1ccc(C(=O)NNC(=O)C2CCCCC2)cc1	-64*
Cc1cc(NC(=O)NC(=O)c2ccccc2)no1	-120*
COc1ccc(-c2nc3ccccc3o2)cc1OC	-82*
CC(C)(C)c1ccc(OC(=O)N2CCOCC2)cc1	-111*
Cc1cccc(N2CCN(C(=O)c3c(-c4ccccc4)noc3C)CC2)c1C	65
COc1ccc(-c2cc(=O)c3cc(O)ccc3o2)cc1	-121*
O=C(c1ccc2c3n(nc2c1)-c1ccc(Cl)cc1CO3)N1CCOCC1	-109*
COc1ccc(-c2cc3ccccc3oc2=O)cc1NC(=O)c1ccc([N+](=O)[O-])o1	-240*
Fc1cccc(NC(=S)NCCc2ccccc2)c1	-71*
CCc1ccc(C(=O)N/N=C/c2ccc(Cl)cc2Cl)nc1	-75*
CCOc1ccc(NC(=O)c2cccnc2C(=O)O)cc1	-109*
CCCCCCOc1ccc(OCC(O)CN2C(=O)NC(C)(C)C2=O)cc1 (configuration not stated)	-128*
COc1ccc2cc(CN(CC3CCCO3)C(=O)Nc3ccccc3OC)c(=O)[nH]c2c1 (configuration not stated)	66
CN(C)S(=O)(=O)Oc1cccc(C(=O)Nc2ccccc2Cl)c1	-91*
O=C(Nc1cccc([N+](=O)[O-])c1)c1ccc2c(c1)OCCO2	-124*
Cc1cc(C)c2sc(N(CCCN(C)C)C(=O)c3ccc(S(=O)(=O)N(C)C4CCCCC4)cc3)nc2c1	53
CCc1c(C)nc(SCC(=O)c2cccs2)c(C#N)c1C	-269*
Cc1ccc2oc(=O)c(/C=C(\O)c3ccccc3)nc2c1	-79*
Cc1ccc(SCc2ccc(C(=O)Nc3nccs3)o2)cc1	-79*
O=C(Nc1ccc2oc(-c3ccccc3)nc2c1)c1cc(-n2cnnc2)ccc1Cl	-64*
O=C(N/N=C/c1cc(Br)ccc1O)c1cccc(N2CCCC2=O)c1	68
COc1cc(Cl)ccc1OCc1cc(C(=O)N(C)Cc2cccc3cnccc23)no1	-77*
COc1ccccc1NC(=O)COc1ccc(CO)cc1Cl	-151*
Cn1c(O)c(N=NC(=S)Nc2ccccc2F)c2cc(S(=O)(=O)N3CCOCC3)ccc21	95
O=c1[nH]c(/C(Cl)=C/c2cccc(F)c2)nc2cc(C(F)(F)F)ccc12	-162*
COc1ccc2c(n1)Sc1nc3ccccc3nc1N2	-136*
O=C(Nc1ccc2c(c1)CCC2)c1ccccc1Br	-129*
CCOC(=O)c1ccc(OS(=O)(=O)c2ccccc2)c(OC)c1	-195*
